Measured values reported in PubChem BioAssay AID1835 (Johns Hopkins Ion Channel Center, 2009).
Screen size: about 2,400 compounds; about 750 (31%) were called active. Some of the results follow. Unmarked numbers belong to inactive results.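 The calls were made as follows: active = median signal gain over dofetilide-blocked control wells reaching their mean plus 3 SD, so readout 1 at least 0; inactive = the rest.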

Target: Voltage-gated inwardly rectifying potassium channel KCNH2 (Homo sapiens) (UniProt Q12809)
Assay: modulators restoring hERG flux under dofetilide – cell-based, thallium flux, duplicate retest, dofetilide IC70, confirmation (AID 1835)
Details: hERG cell line, FluxOR thallium flux, dofetilide-blocked; at 10 µM; active compounds read high

Sequence of Voltage-gated inwardly rectifying potassium channel KCNH2 (Homo sapiens) (Q12809 whole entry, looked up): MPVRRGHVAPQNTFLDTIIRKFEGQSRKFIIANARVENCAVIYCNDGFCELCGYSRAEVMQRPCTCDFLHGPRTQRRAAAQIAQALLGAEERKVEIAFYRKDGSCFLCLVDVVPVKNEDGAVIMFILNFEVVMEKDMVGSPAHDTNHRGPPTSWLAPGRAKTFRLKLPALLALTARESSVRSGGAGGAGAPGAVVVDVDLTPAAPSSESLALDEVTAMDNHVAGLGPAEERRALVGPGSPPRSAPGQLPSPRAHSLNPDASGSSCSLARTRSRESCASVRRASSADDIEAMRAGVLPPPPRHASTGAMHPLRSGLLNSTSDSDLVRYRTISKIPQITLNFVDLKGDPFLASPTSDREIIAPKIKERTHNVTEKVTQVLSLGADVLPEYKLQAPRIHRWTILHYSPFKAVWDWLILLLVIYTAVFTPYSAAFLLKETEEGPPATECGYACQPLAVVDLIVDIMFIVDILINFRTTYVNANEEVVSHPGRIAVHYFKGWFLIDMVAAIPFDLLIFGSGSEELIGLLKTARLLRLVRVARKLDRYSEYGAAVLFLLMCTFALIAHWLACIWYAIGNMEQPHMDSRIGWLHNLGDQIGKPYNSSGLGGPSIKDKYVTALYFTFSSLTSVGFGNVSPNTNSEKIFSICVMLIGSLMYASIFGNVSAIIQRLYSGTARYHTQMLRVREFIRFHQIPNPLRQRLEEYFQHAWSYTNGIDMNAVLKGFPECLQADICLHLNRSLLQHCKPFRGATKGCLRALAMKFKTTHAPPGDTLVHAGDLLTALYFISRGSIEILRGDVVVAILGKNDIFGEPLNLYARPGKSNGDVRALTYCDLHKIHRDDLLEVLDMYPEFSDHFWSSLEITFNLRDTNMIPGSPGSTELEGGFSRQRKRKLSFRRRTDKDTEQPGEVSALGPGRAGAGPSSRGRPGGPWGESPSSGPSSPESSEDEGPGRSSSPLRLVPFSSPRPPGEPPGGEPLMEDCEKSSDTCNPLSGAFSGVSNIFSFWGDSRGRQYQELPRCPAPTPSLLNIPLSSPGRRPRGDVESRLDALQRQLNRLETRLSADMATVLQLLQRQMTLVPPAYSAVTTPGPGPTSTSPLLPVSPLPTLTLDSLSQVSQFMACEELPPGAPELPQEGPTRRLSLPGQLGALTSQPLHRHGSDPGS

SMILES	activity increase over dofetilide control, less the hit threshold
CCCc1cc(C(=O)NNC(=S)Nc2cccc(C)c2)cs1	-22%
COC(=O)C1CCCN1C(=O)COc1ccc(Cl)cc1Br (stereo not drawn)	-7%
O=C(NC(=S)N1CCN(c2nc(-c3ccccc3)cs2)CC1)c1cncc(Br)c1	12% (active)
CCCCCN(C(=O)CCC(=O)OC(C)C(=O)c1ccccc1)c1c(N)n(CCCC)c(=O)[nH]c1=O (stereo not drawn)	-16%
O=C(N/N=C1/C(=O)c2cccc3cccc1c23)c1ccc(Cl)cc1	52% (active)
COc1ccc(NC(=O)C2CC3CCC2C3)c(OC)c1 (stereo not drawn)	-8%
COc1ccc(CCn2c(S)nc3ccccc3c2=O)cc1	6% (active)
CCC(C)c1ccccc1NC(=S)NC(=O)c1ccco1 (stereo not drawn)	69% (active)
CCOC(=O)c1cccc(C(=O)Nc2nc3ccc(OC)cc3s2)n1	-14%
O=C(O)c1ccc2c(c1)C(=O)N(c1cc([N+](=O)[O-])ccn1)C2=O	-3%
Cc1ccc(-c2csc3nc[nH]c(=S)c23)cc1	45% (active)
CC(C)(C)c1csc(NC(=O)C2=COCCO2)n1	-17%
CCCSc1cc(NCCOC(C)=O)c([N+](=O)[O-])c2nonc12	-13%
CC1CCCN(C(=O)COC(=O)c2cc(-c3cccs3)nn2-c2ccccc2)C1 (stereo not drawn)	-29%
COc1ccc(C(=O)CSc2nnc3ccc(-c4ccccn4)nn23)cc1	-11%
CCOCCCNC(=O)C(NC(=O)Cc1cccs1)c1ccc(C)cc1 (stereo not drawn)	-21%
O=C1CSC(=S)N1/N=C/c1cc(Br)ccc1O	7% (active)
Cc1cc(-c2cccnc2)c(C#N)c(SCc2cccc(F)c2)n1	-15%
N/C(=N\OCc1ccccc1)c1nonc1N	-16%
CCc1ccc(NC(=S)Nc2cccc(OC)c2)cc1	-26%
CCOc1ccc2nc(N3C(=O)/C(=C/c4ccccc4)NC3=S)sc2c1	71% (active)
CCCn1c(=S)[nH]c2sc3c(c2c1=O)CCCC3	76% (active)

SMILES	activity increase over dofetilide control, less the hit threshold
Cc1ccc(NC(=S)NC(=O)c2sc3ccccc3c2Cl)c(C(=O)O)c1	-1%
CCOC(=O)C1=C(c2ccccc2)NC(=O)NC1c1ccc(OC)c(OC)c1 (stereo not drawn)	-6%
CN(C)Cc1c(C(=O)N/N=C/c2ccccc2OCc2c(F)cccc2Cl)nnn1-c1nonc1N	40% (active)
O=C(O)CCCCn1c(SCc2ccccc2Cl)nc2ccsc2c1=O	4% (active)
COc1ccc(C2/C(=C(/O)c3ccc(Br)cc3)C(=O)C(=O)N2C)cc1 (stereo not drawn)	-7%
COc1ccc(NC(=O)CCN2C(=O)C3C4C=CC(C4)C3C2=O)cc1 (stereo not drawn)	-14%
CS(=O)(=O)c1sc(C(=O)NC(=S)Nc2ccc(OC(F)(F)F)cc2)c2c1C=CCC2	11% (active)
C=CCN(c1ccccc1)S(=O)(=O)c1cccc(C(=O)Nc2nnc(SCC)s2)c1	-4%
CN(C)/C=C/C(=O)c1ccc(Cl)cc1Cl	-11%
COc1ccc(NC(=O)CNC(=O)c2cccs2)cc1Cl	-8%
CCN1CCN(C(=O)c2ccc(Cn3c(=O)[nH]c4cc(OC)c(OC)cc4c3=O)cc2)CC1	-17%
CCCNC(=O)N(C)c1nncnc1C(=O)NC	-7%
Cc1cc(C)cc(OCc2nnc(SCC(=O)Nc3ccccc3)o2)c1	-19%
S=c1nc(COc2ccccc2)[nH]c2ccccc12	100% (active)
CCN(CC)C(=S)NC(=O)c1ccc(F)cc1	-9%
CCCn1nnnc1SCC(=O)Nc1nnc(CC)s1	-6%
Cc1ccc(-c2onc3ccc(Cl)cc23)cc1	0%
C=CCNC(=O)c1onc(CSc2ccc(OC)cc2)c1C(=O)O	-11%
CC(C)(C)c1ccc(/C=C/C(=O)N2CCCCC2)cc1	5% (active)
Cc1ccc(Cn2c(O)c(N=NC(=S)Nc3ccccc3F)c3ccccc32)cc1	-13%
O=C(COc1ccc(Cl)cc1Cl)NC(=S)Nc1ccccc1C(=O)O	-6%
NC(=O)c1nn2c(C(F)(F)F)cc(-c3ccccc3)nc2c1Br	-8%

SMILES	activity increase over dofetilide control, less the hit threshold
CC(C)CCn1c(SCC(=O)NC2CC2)nc2cc(Cl)ccc2c1=O	-13%
CCCCn1nc(NC(=O)COC)c2cc3ccc(C)cc3nc21	-22%
CNC(=S)N/N=C/c1cc(Br)cc(Br)c1O	-3%
COc1cccc2sc(Nc3nc(-c4ccccn4)cs3)nc12	-19%
CCc1cccc(C)c1NC(=O)C1=C(C(=O)O)CCCC1	-14%
COCC(=O)NC1CC2CCC(C1)N2C(=S)Nc1ccccc1C(=O)OC (stereo not drawn)	-6%
COc1ccccc1C(=O)NNC(=O)C(=O)NCc1ccccc1	16% (active)
Cc1ccccc1NC(=O)CSc1ccsc1[N+](=O)[O-]	-6%
Cc1ccc(Nc2nc(-c3cccs3)cs2)nc1	1% (active)
CC(C)CSC1=NSC2=NC(=O)/C(=C\c3ccccc3)C(=N)N12	32% (active)
CCc1nnc(NC(=O)c2cccc(C(=O)Nc3nnc(CC)s3)n2)s1	-10%
N/C(=N\OS(=O)(=O)c1cccc([N+](=O)[O-])c1)c1ccncc1	1% (active)
N=c1c2cn[nH]c2nc(SCC(=O)c2ccc(Br)cc2)n1-c1ccc(Br)cc1	-3%
O=C(CN1C(=O)S/C(=C\c2cc(Cl)c(O)c(Cl)c2)C1=O)Nc1ccccc1	-21%
CCOC(=O)c1nnn(CC(=O)Nc2cccc(F)c2)c1C(=O)OCC	-1%
CCN(CC)C(=S)NC(=O)c1ccc(Cl)cc1Cl	11% (active)
CN(C)c1oc(-c2ccccc2)nc1C#N	-17%
S=c1[nH]nc(CSc2nc3ccccc3s2)n1C1CCCCC1	5% (active)
C/C(=N/NC(=O)c1ccncc1)c1ccc2c(c1)OCO2	-9%
CC(NC(=O)CCNC(=O)c1ccco1)c1ccc(F)cc1 (stereo not drawn)	-5%
CC(=O)Nc1ccc(NC(=O)CSc2ncc(C(=O)Nc3ccc(Cl)cc3)c(=O)n2C)cc1	-4%
C[C@@H]1CCCCCCCCCCC1=O	-15%

SMILES	activity increase over dofetilide control, less the hit threshold
CCc1ccc(C(C)NC(=O)C2CCCC2)cc1 (stereo not drawn)	1% (active)
CCN(CC)c1ccc(NC(=S)NC(=O)c2ccco2)cc1	48% (active)
COc1cccc([C@@H]2Oc3ccc(OC)cc3C(=O)[C@H]2OC(=O)NCc2ccc3c(c2)OCO3)c1	5% (active)
CSc1nc(=S)cc(C)[nH]1	5% (active)
O=C(NC(=S)Nc1ccccc1Cl)c1ccco1	18% (active)
O=C(CCc1nc(-c2ccccc2)no1)N1CCCC1	-20%
Cc1cccc(OCC(=O)NCc2nc(-c3ccccc3)no2)c1	-13%
COc1cc(C(=O)Nc2ccc(O)cc2C(=O)O)ccc1OC(C)=O	1% (active)
O=[N+]([O-])c1ccc(-c2ccc(/C=N/n3cnnc3)o2)c(Br)c1	12% (active)
O=C(COc1ccc(S(=O)(=O)NCc2ccccc2)cc1Cl)NCC1CCCO1 (stereo not drawn)	-26%
CCn1nnnc1SCC(=O)N1c2ccccc2Sc2ccccc21	-17%
CCOC(=O)C1CCN(C(=O)COC(=O)c2nn(C)c(=O)c3ccccc23)CC1	-23%
O=C(Nc1ccccc1C(=O)O)c1cccc(NC(=O)c2ccco2)c1	-3%
CCC(C)(C)C1CCc2c(sc(NC(=O)c3ccccc3C(=O)O)c2C#N)C1 (stereo not drawn)	18% (active)
Cc1cccc(NC(=S)N/N=C2\CC(C)(C)Oc3ccc(O)cc32)c1	-5%
COCc1cc(C)nc(OCC(=O)N/N=C/c2ccc(-c3cc([N+](=O)[O-])ccc3Cl)o2)c1C#N	-7%
CN(C)CCNc1ncnc2c1sc1nc(N3CCCC3)c3c(c12)CC(C)(C)OC3	-10%
COc1ccc(C)cc1-n1nnnc1SCc1nc2ccccc2c(=O)[nH]1	-16%
Cc1ccc(C(C)NC(=O)C2CCCC2)cc1C (stereo not drawn)	4% (active)
Cc1ccc(-c2cc(-c3n[nH]c(=S)o3)c3ccccc3n2)cc1	37% (active)
CC(=O)C1C(=O)c2c(cccc2[N+](=O)[O-])C1=Nc1ccccc1C (stereo not drawn)	-20%
CCOc1cc(C(=O)NC)cc(OCC)c1OCC	-13%

SMILES	activity increase over dofetilide control, less the hit threshold
O=C(CCSCCc1ccccn1)Nc1cccc([N+](=O)[O-])c1	-4%
CC(=O)CSc1ncnc2sc3c(c12)CCC(C)C3 (stereo not drawn)	72% (active)
O=C(NC(=S)Nc1ccc(N2CCOCC2)c(Cl)c1)c1sc2ccccc2c1Cl	15% (active)
CC1CCC(n2c(=S)[nH]c3ccccc3c2=O)CC1 (stereo not drawn)	22% (active)
COc1ccc(CN(C)C(=O)c2cccc(NS(=O)(=O)c3ccccc3)c2)cc1F	-26%
O=C(CCCc1c[nH]c2ccccc12)Nc1ccc(S(=O)(=O)Nc2ncccn2)cc1	-19%
O=C(N/N=C/c1ccc(OC(F)F)cc1)C1=COCCO1	-8%
O=c1oc2ccccc2c2c1nc(C(F)(F)F)n2-c1ccccc1	-20%
CC(C)CC(=O)Nc1ccc2c3c(cccc13)CC2	-3%
CC(C)C12CN3CC(C(C)C)(CN(C1)C31C(=O)Nc3ccccc31)C2=O (stereo not drawn)	-24%
COc1ccccc1CC(=O)Nc1ccc(OC)c(OC)c1	-8%
COc1ccc2nc(/N=C/c3c(C)[nH]n(-c4ccc(C)cc4)c3=O)sc2c1	62% (active)
O=C(CSc1nc2ccccc2o1)NCc1n[nH]c(=O)c2ccccc12	-4%
O=C(/C=C/c1ccccc1)CC(=O)c1ccccc1O	11% (active)
Cc1[nH]c(=S)c(C#N)c(C)c1Cc1ccc(Cl)cc1Cl	-12%
O=C(COc1ccc2ccccc2c1)NNC(=O)C(=O)Nc1ccccc1	55% (active)
CCN(CC)C(=O)CN1C(=O)c2cccc3cccc(c23)C1=O	-15%
CC(C)Oc1c(Cl)cc(CNC(C)(C)CO)cc1Cl	1% (active)
O=C1CN(S(=O)(=O)c2ccccc2)CC(=O)N1CCc1ccccc1	-6%
O=S(=O)(Nc1nc(-c2sccc2Cl)cs1)c1cc(Cl)ccc1Cl	73% (active)
